In all, about 5,500 compounds went through this assay and about 2,000 (36%) were called active. Not shown: some 18% with an inconclusive outcome. Rule as the data show it: active = normalized growth mostly below about 0.91 (no sharp cut-off); inconclusive = no clear call, values can overlap the other calls; inactive = mostly above about 0.92. The list shows a part of the results.
Assay: chemical genetic growth profiling, strain panel (AID 1159580);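 also: tested at 20 µM; growth read once vehicle control cultures reached saturation at 30 °C; 1 = growth at the plate median or of vehicle wells; lower values mean less growth of the strain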
Conditions: growth OD

Measured: normalized growth

NS(=O)(=O)c1cc2c(cc1Cl)NC(CSCc1ccccc1)=NS2(=O)=O
inactive: S. cerevisiae deletion strains, locus YJR075W, strain HOC1, stronger effect = lower value 0.971 | S. cerevisiae deletion strains, locus YKL009W, strain mrt4, stronger effect = lower value 0.99 | S. cerevisiae deletion strains, locus YKL068W, stronger effect = lower value 0.988 | S. cerevisiae deletion strains, locus YKL085W, strain MDH1 (second series), stronger effect = lower value 0.998 | S. cerevisiae deletion strains, locus YKL085W, strain MDH1, stronger effect = lower value 0.998 | S. cerevisiae deletion strains, locus YKL160W, strain elf1, stronger effect = lower value 1.01 | S. cerevisiae deletion strains, locus YKL190W, strain CNB1, stronger effect = lower value 0.987 | S. cerevisiae deletion strains, locus YKR001C, strain vps1, stronger effect = lower value 0.982 | S. cerevisiae deletion strains, locus YKR026C, strain gcn3, stronger effect = lower value 1.02 | S. cerevisiae deletion strains, locus YKR091W, strain srl3, stronger effect = lower value 1.02 | S. cerevisiae deletion strains, locus YLL001W, strain dnm1, stronger effect = lower value 1.03 | S. cerevisiae deletion strains, locus YLL026W, stronger effect = lower value 1.02 | S. cerevisiae deletion strains, locus YLL041C, strain sdh2, stronger effect = lower value 1.02 | S. cerevisiae deletion strains, locus YLR027C, strain aat2, stronger effect = lower value 1.02 | S. cerevisiae deletion strains, locus YLR039C, strain RIC1, stronger effect = lower value 1.05 | S. cerevisiae deletion strains, locus YLR058C, strain SHM2, stronger effect = lower value 0.982 | S. cerevisiae deletion strains, locus YLR102C, strain apc9, stronger effect = lower value 0.986 | S. cerevisiae deletion strains, locus YLR113W, strain HOG1, stronger effect = lower value 0.97 | S. cerevisiae deletion strains, locus YLR221C, strain rsa3, stronger effect = lower value 1.02 | S. cerevisiae deletion strains, locus YLR258W, strain gsy2, stronger effect = lower value 0.994 | S. cerevisiae deletion strains, locus YLR262C, strain YPT6 (second series), stronger effect = lower value 1.05 | S. cerevisiae deletion strains, locus YLR262C, strain YPT6, stronger effect = lower value 1.04 | S. cerevisiae deletion strains, locus YLR268W, strain sec22, stronger effect = lower value 0.992 | S. cerevisiae deletion strains, locus YLR320W, strain mms22, stronger effect = lower value 0.976 | S. cerevisiae deletion strains, locus YLR330W, strain CHS5, stronger effect = lower value 0.987 | S. cerevisiae deletion strains, locus YLR342W, strain FKS1 (second series), stronger effect = lower value 1.01 | S. cerevisiae deletion strains, locus YLR342W, strain FKS1, stronger effect = lower value 1.02 | S. cerevisiae deletion strains, locus YLR357W, strain rsc2, stronger effect = lower value 1.02 | S. cerevisiae deletion strains, locus YLR370C, strain arc18, stronger effect = lower value 1.01 | S. cerevisiae deletion strains, locus YLR371W, strain rom2, stronger effect = lower value 0.974 | S. cerevisiae deletion strains, locus YLR384C, strain iki3, stronger effect = lower value 1.02 | S. cerevisiae deletion strains, locus YLR418C, strain cdc73, stronger effect = lower value 0.994 | S. cerevisiae deletion strains, locus YML016C, strain PPZ1, stronger effect = lower value 0.987 | S. cerevisiae deletion strains, locus YML032C, strain rad52, stronger effect = lower value 0.995 | S. cerevisiae deletion strains, locus YML120C, strain ndi1, stronger effect = lower value 1.04 | S. cerevisiae deletion strains, locus YML124C, strain tub3, stronger effect = lower value 0.995 | S. cerevisiae deletion strains, locus YMR058W, strain fet3, stronger effect = lower value 1.02 | S. cerevisiae deletion strains, locus YMR078C, strain ctf18, stronger effect = lower value 0.983 | S. cerevisiae deletion strains, locus YMR125W, strain sto1, stronger effect = lower value 1.01 | S. cerevisiae deletion strains, locus YMR129W, stronger effect = lower value 1.03 | S. cerevisiae deletion strains, locus YMR205C, strain PFK2, stronger effect = lower value 1.02 | S. cerevisiae deletion strains, locus YMR223W, strain ubp8, stronger effect = lower value 0.985 | S. cerevisiae deletion strains, locus YMR231W, strain pep5, stronger effect = lower value 1.01 | S. cerevisiae deletion strains, locus YMR263W, strain SAP30, stronger effect = lower value 0.977 | S. cerevisiae deletion strains, locus YMR307W, strain GAS1, stronger effect = lower value 0.971 | S. cerevisiae deletion strains, locus YNL067W, strain RPL9B, stronger effect = lower value 0.959 | S. cerevisiae deletion strains, locus YNL071W, strain lat1, stronger effect = lower value 0.978 | S. cerevisiae deletion strains, locus YNL153C, strain GIM3, stronger effect = lower value 0.966 | S. cerevisiae deletion strains, locus YNL183C, strain NPR1, stronger effect = lower value 0.909 | S. cerevisiae deletion strains, locus YNL209W, strain ssb2, stronger effect = lower value 1 | S. cerevisiae deletion strains, locus YNL233W, strain BNI4, stronger effect = lower value 0.958 | S. cerevisiae deletion strains, locus YNL248C, strain rpa49, stronger effect = lower value 1 | S. cerevisiae deletion strains, locus YNL250W, strain rad50, stronger effect = lower value 0.978 | S. cerevisiae deletion strains, locus YNL271C, strain bni1, stronger effect = lower value 0.998 | S. cerevisiae deletion strains, locus YNL298W, strain CLA4, stronger effect = lower value 0.982 | S. cerevisiae deletion strains, locus YNL307C, strain MCK1, stronger effect = lower value 0.983 | S. cerevisiae deletion strains, locus YNL322C, strain KRE1 (second series), stronger effect = lower value 1.02 | S. cerevisiae deletion strains, locus YNL322C, strain KRE1, stronger effect = lower value 0.994 | S. cerevisiae deletion strains, locus YNR049C, strain mso1, stronger effect = lower value 1.02 | S. cerevisiae deletion strains, locus YNR052C, strain pop2, stronger effect = lower value 0.981 | S. cerevisiae deletion strains, locus YOL012C, strain htz1 0.861 | S. cerevisiae deletion strains, locus YOL147C, strain pex11, stronger effect = lower value 0.985 | S. cerevisiae deletion strains, locus YOR001W, strain rrp6, stronger effect = lower value 1.04 | S. cerevisiae deletion strains, locus YOR061W, strain CKA2, stronger effect = lower value 1 | S. cerevisiae deletion strains, locus YOR069W, strain VPS5, stronger effect = lower value 0.987 | S. cerevisiae deletion strains, locus YOR070C, strain gyp1, stronger effect = lower value 1 | S. cerevisiae deletion strains, locus YOR080W, strain dia2, stronger effect = lower value 1.03 | S. cerevisiae deletion strains, locus YOR083W, strain WHI5, stronger effect = lower value 1.05 | S. cerevisiae deletion strains, locus YOR106W, strain vam3, stronger effect = lower value 1.03 | S. cerevisiae deletion strains, locus YOR136W, strain idh2, stronger effect = lower value 0.979 | S. cerevisiae deletion strains, locus YOR144C, strain elg1, stronger effect = lower value 0.987 | S. cerevisiae deletion strains, locus YOR184W, strain ser1, stronger effect = lower value 0.985 | S. cerevisiae deletion strains, locus YOR231W, strain MKK1, stronger effect = lower value 0.959 | S. cerevisiae deletion strains, locus YOR265W, strain rbl2, stronger effect = lower value 1.01 | S. cerevisiae deletion strains, locus YOR270C, strain vph1, stronger effect = lower value 1.05 | S. cerevisiae deletion strains, locus YOR290C, strain snf2, stronger effect = lower value 1.01 | S. cerevisiae deletion strains, locus YOR316C, strain cot1, stronger effect = lower value 0.973 | S. cerevisiae deletion strains, locus YPL051W, strain arl3, stronger effect = lower value 1.02 | S. cerevisiae deletion strains, locus YPL078C, strain atp4, stronger effect = lower value 1.06 | S. cerevisiae deletion strains, locus YPL106C, strain sse1, stronger effect = lower value 0.973 | S. cerevisiae deletion strains, locus YPL240C, strain hsp82, stronger effect = lower value 1.01 | S. cerevisiae deletion strains, locus YPL256C, strain CLN2, stronger effect = lower value 0.935 | S. cerevisiae deletion strains, locus YPR119W, strain clb2, stronger effect = lower value 0.98 | S. cerevisiae deletion strains, locus YPR141C, strain kar3, stronger effect = lower value 0.973 | S. cerevisiae deletion strains, locus YPR163C, strain tif3, stronger effect = lower value 0.982 | S. cerevisiae deletion strains, locus YPR167C, strain met16, stronger effect = lower value 0.989 | S. cerevisiae deletion strains, strain wtn01, stronger effect = lower value 0.967 | S. cerevisiae strains, strain wild type, stronger effect = lower value 0.992

Reference: PubChem BioAssay AID1159580 (chemical genetic matrix, 2015)
